# Sampled rows, rich in hits. Any-hit rate of the full collection: about 4.8%.
# SMARCA2 act – SMARCA2 function activation, primary screen | MG213 cells, MMTV-luciferase reporter, dexamethasone, overnight | activation, % at 9.1 µM | 1% of 370,000 active | AID 652017; in the data active means activation above about 7.8%;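 further: 0% = vehicle wells and 100% = reference activator wells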
# hgDAF-12 ag – agonists of H. glycines DAF-12 nuclear receptor. HEK293 GAL4-hgDAF12 UAS-luciferase reporter, agonist luminescence; normalized to butyrate control. activation, % at 6.8 µM. 1.8% of 370,000 active;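 active means activation above a cutoff set at the mean of all screened compounds plus 3 SD, cut at about 10% in these data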;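 further: 0% = DMSO wells and 100% = sodium butyrate wells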
# hcDAF12 agonist – activators of H. contortus DAF-12 nuclear receptor; 1.4% of 370,000 active; HEK293 hcDAF-12 lit1-tk-luc reporter, luminescence; 0% DMSO, 100% Δ7-dafachronic acid; AID 652067; activation, % at 6.8 µM;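 active means activation above the mean of all tested compounds plus 3 SD, cut at about 5.5% in these data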;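 further: 100% = response to 3 µM Δ7-dafachronic acid high control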
# DAX1 inh-1 – inhibitors of human orphan nuclear receptor DAX1 (NR0B1). P51843. HEK293 Gal4-DAX1 luciferase reporter, luminescence. inhibition, % at 6.75 µM. 0.99% of 340,000 active. AID 504766;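 active means inhibition above the mean over all tested compounds plus 3 SD, cut at about 4.2% in these data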;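 further: 0% = DAX1-transfected cells with DMSO and 100% = empty-vector control cells with DMSO; inhibition shows as a rise in luminescence from relieved DAX1 repression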
# Target sequence (P51843 207-470 limits assumed): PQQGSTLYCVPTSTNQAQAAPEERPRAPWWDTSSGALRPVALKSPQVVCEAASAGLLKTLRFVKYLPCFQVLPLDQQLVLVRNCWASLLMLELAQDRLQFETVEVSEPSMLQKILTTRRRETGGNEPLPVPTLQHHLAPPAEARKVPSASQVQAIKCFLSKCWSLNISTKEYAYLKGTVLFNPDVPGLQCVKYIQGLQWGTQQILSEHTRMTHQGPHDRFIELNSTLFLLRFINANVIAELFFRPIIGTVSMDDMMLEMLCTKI
# DAX1 inh-2 – DAX1 (NR0B1) inhibition, primary screen; HEK293T StAR-luciferase reporter, SF-1/DAX-1 repression relief; 1.1% of 370,000 active; inhibition, % at 6.8 µM;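 active means inhibition above the mean over all tested compounds plus 3 SD, cut at about 3.6% in these data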;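 further: 0% = DAX-1 cells with DMSO and 100% = cells lacking DAX-1 with DMSO; higher inhibition means more luminescence from relief of DAX-1 repression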
# ssDAF-12 act – activates DAF-12 receptor from parasite S. stercoralis; activation, % at 6.8 µM; AID 652126; HEK293 ssDAF-12/GRIP1 lit1-tk-luc reporter, luminescence; % of 3 µM dafachronic acid response; 1% of 370,000 active;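 active means activation above the mean over all tested compounds plus 3 SD, cut at about 0.9% in these data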;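 further: 0% = DMSO-only wells and 100% = 3 µM delta7-dafachronic acid wells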
# Numbers without * were called inactive; · = no result shown.
SMILES,SMARCA2 act,hgDAF-12 ag,hcDAF12 agonist,DAX1 inh-1,DAX1 inh-2,ssDAF-12 act
Cc1ccccc1OCCOC(=O)c1nc2nccc(C)n2n1,-1.9,0.9,-0.4,0.3,1.1,0.1
Fc1cccc(NC(=S)N2CCCC2)c1,0.4,-3.8,0.5,1.9,0.1,-0.7
O=C(COC(=O)CNS(=O)(=O)c1ccc(F)c(F)c1F)NC1CC1,-1.8,4.7,0.3,-2.0,0.9,-0.9
CCOC(=O)C(C)On1c(-c2ccccc2)nc2ccc([N+](=O)[O-])cc21 (centres undefined),5.8,11.5*,0.5,3.6,1.2,-0.6
C=CCn1c(=O)c2ccccc2n2c(SCc3nc4ccccc4s3)nnc12,3.1,7.1,5.3,-0.2,1.0,1.2*
Cc1ccc(-n2ncc3c(=O)n(CC(N)=O)cnc32)cc1C,6.8,2.9,3.0,1.1,0.3,-1.2
Cc1cc2c(=O)n(C)c(SCC(=O)Nc3ccccc3)nc2s1,1.2,-4.2,0.8,4.8*,-0.2,-1.0
COc1ccc(CNC(=O)[C@@H](NC(=O)C2CCN(C(=O)[C@@H](N)Cc3ccccc3)CC2)C(C)C)cc1,-0.3,-4.8,0.8,0.0,-0.6,-1.0
O=C(NC1CCCCCCC1)C1c2ccccc2C(=O)N1Cc1ccco1 (centres undefined),0.2,-1.5,-1.7,2.5,-0.4,-1.7
COc1ccc(C(=O)NC(=S)N(C)Cc2ccccc2)cc1Br,3.3,-0.2,1.1,0.5,0.5,-1.0
CCOC(=O)C(NC(=O)Nc1ncccn1)(Oc1ccccc1)C(F)(F)F (centres undefined),-1.4,3.8,-0.7,0.9,4.2*,-0.8
CC(Sc1nnc(-c2ccc(OC(F)F)cc2)o1)C(=O)NCC1CCCO1 (centres undefined),-1.6,-1.7,1.5,0.0,0.9,1.1*
N/C(=N\OC(=O)CSc1ccccc1)c1ccncc1,2.8,7.8,5.7*,1.6,3.6,-0.2
Clc1ccc(-c2cc(CSc3ccccc3)on2)cc1,6.8,12.8*,1.2,2.6,1.9,-0.9
O=C(Nc1nc2ccccc2[nH]1)c1ccccc1F,-6.1,-11.3,-1.7,-5.0,-2.1,-2.6
Cc1sc(NC(=O)c2cccs2)nc1-c1ccccc1,2.3,2.4,-1.1,-0.5,-0.1,-1.6
CC(C)NS(=O)(=O)c1ccc(NC(=O)Cc2cccs2)cc1,1.7,0.6,-1.5,0.1,0.8,-1.2
COC(=O)c1ccc(COc2ccc(NC(C)=O)cc2)o1,-1.2,1.9,-0.6,1.2,-0.2,-1.7
COc1ccc(OCc2cc(C(=O)N(C)Cc3cc(C)no3)no2)c(Cl)c1,4.6,11.9*,2.7,4.1,0.7,-0.5
CC(C)(C)c1ccc(OCc2ccc(C(=O)N3CCOCC3)o2)cc1,3.1,-3.0,-0.3,-0.7,0.3,-1.5
COc1ccc(NCC(=O)Nc2cc(S(=O)(=O)N3CCOCC3)ccc2N2CCOCC2)c(OC)c1,-0.7,-0.5,-1.4,7.1*,0.0,-1.7
Cc1ccnc(NC(=O)c2cccs2)c1,4.5,7.8,2.2,1.2,1.4,0.1
COc1cccc(N(C(C)=O)c2nc(C)cc(C)c2C#N)c1,-1.7,-2.3,1.9,-0.9,-0.5,-0.7
O=c1cc(CN(Cc2ccccc2)Cc2ccccc2)c2c(ccc3ccccc32)o1,-5.3,1.1,2.8,·,1.0,1.8*
CN1CCN(C(=O)CCN2C(=O)/C(=C/c3ccccc3Cl)SC2=S)CC1,7.9*,2.5,0.1,1.5,0.1,-0.9
SMILES,SMARCA2 act,hgDAF-12 ag,hcDAF12 agonist,DAX1 inh-1,DAX1 inh-2,ssDAF-12 act
CC(C)(C)C1(O)CC(C(F)(F)F)=NN1C(=O)CCCc1ccccc1 (centres undefined),-2.3,-0.6,0.3,4.6*,-0.1,-0.8
Cc1ccc(NC(=O)CSc2nnc(-c3cc(C)[nH]n3)n2N)cc1,-3.8,2.1,1.5,0.1,-3.4,-1.0
COC(=O)c1cc(S(=O)(=O)NCCc2ccccc2)c[nH]1,-2.0,2.9,-0.9,0.3,-0.5,-1.1
O=C(COC(=O)C1=COCCO1)Nc1ccccc1OC(F)F,-1.9,-0.8,0.3,2.3,0.3,-1.5
COc1ccc(-n2c(C)cc(-c3cn4cccc(C)c4n3)c2C)cc1,3.1,-0.6,3.0,0.7,-0.4,-0.9
Cc1cc(C)cc(NC(=O)Nc2ccc3ccccc3n2)c1,-1.8,2.0,0.8,2.4,0.6,-0.7
CSc1nc2ccc(NC(=O)C3=NNC(=O)CC3)cc2s1,-2.7,7.4,5.6*,1.2,2.3,0.2
CC(=O)c1ccc(NC(=O)Nc2cccc3ccccc23)cc1,6.2,4.3,-0.5,0.9,3.7*,-0.3
CCc1cn(C2CC(O)C(CO)O2)c(=O)[nH]c1=O (centres undefined),1.0,-0.3,-0.4,1.1,0.1,-0.9
Cc1ccc(-n2ncc3c(SCC(N)=O)ncnc32)cc1C,1.9,7.6,4.5,4.3*,1.9,-0.4
COc1ccc(Cc2c(-c3cccc(Cl)c3)nc3ccc(Br)cn23)c(C)c1,4.2,5.9,-0.1,·,2.8,-1.1
Cc1ccc(NC(=O)Cc2nnc(SCC(=O)NC3CCCC3)n2C)cc1,0.9,-1.0,6.3*,0.1,0.3,-0.8
COc1cccc(NC(=O)n2nc(N)cc2-c2ccc(Cl)cc2)c1,-1.5,12.0*,-0.1,-0.6,-0.6,-0.6
Cc1ccc(C(=O)NCCSC(C)(C)C)cc1,5.6,10.8*,4.6,2.2,4.0*,0.4
COc1cc(/C=N/n2c(-c3n[nH]c4c3CCC4)n[nH]c2=S)ccc1O,0.4,-0.2,-0.6,-1.2,-0.7,-0.9
CCCCn1c(N)c(N(CCOC)C(=O)c2cc(-c3ccccc3)nc3ccccc23)c(=O)[nH]c1=O,-2.0,1.9,0.5,7.0*,1.5,-0.3
COc1cc(C(=O)NCCCc2nc3ccccc3n2Cc2cc(C)ccc2C)cc(OC)c1OC,-2.0,1.4,-0.3,-0.1,-0.2,-1.4
CCCOc1ccc(-c2nnc(-c3ccco3)o2)cc1,4.6,11.1*,4.5,-3.0,3.7*,0.0
COc1ccc(C(C(=O)NC2CCCC2)N(C(=O)c2snc(C(N)=O)c2N)c2cc(C)ccc2OC)cc1OC (centres undefined),-2.3,-1.9,-1.2,-0.6,-0.1,-1.4
NC(=O)C1CCN(C(=O)Nc2csc3ccccc23)CC1,-1.7,1.4,2.0,·,-0.1,1.0*
O=C(CSc1ccc2c(c1)OCCO2)Nc1ccc2c(c1)OCO2,·,·,·,0.7,·,·
CC(C)c1ccccc1NC(=O)CNCCOc1ccccc1F,-0.1,-0.2,-1.7,0.3,-0.1,-1.4
O=C(c1cc(-c2ccc(Cl)c(Cl)c2)on1)N1CCOCC1,0.9,3.1,1.5,1.5,1.0,0.0
Cc1ccc(C(=O)/C=C/Nc2ccc3c(c2)OCO3)cc1,2.8,2.2,0.6,1.0,1.2,1.6*
COc1cccc(CCc2nnc(CCC(=O)N3CCCC3c3nccs3)o2)c1 (centres undefined),-2.2,-1.7,-0.9,4.2*,-0.3,-1.9
